HCV inhibitor: blocks hepatitis C virus; Potency, µM (top dose mostly 41.8 µM), inactives show at the highest dose activity change, negative = inhibition, actives largely listed as inhibitors; Huh7.5.1 HCVcc-Cre infection, luciferase reporter, 44 h; actives 3.4% (n = 340,000)
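Antiviral activity was scored by luciferase reporter output from cells infected with HCVcc-Cre (~0.5 moi) in presence of compound, 44 h infection period, cells seeded 1,000/well 4 h prior.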
Pf growth 48h: inhibits P. falciparum growth in the first generation, 48 h. actives 5.9% (n = 310,000). AID 504832. P. falciparum luciferase growth in erythrocytes, 48 h. Potency, µM (titrated, usually from 28.7 µM), for the others: at the top dose activity change, negative = inhibition, usual class: inhibitors
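Here the parasites carry a stable luciferase gene and grow inside erythrocytes in Albumax-based RPMI medium with compound for one erythrocytic cycle. Activity is scored as loss of luminescent signal.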
AMA1 RON2 block: AMA1-RON2 (P. falciparum) interaction inhibition; AlphaScreen AMA1-biotinylated RON2 peptide binding; Potency, µM (doses to about 58.2 µM), for the others: top-dose activity change, negative = inhibition, hits mostly inhibitors; actives 0.2% (n = 360,000); AID 720542;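 note: 0% = vehicle wells and -100% = peptide control; nearly all actives have a fitted effect of over 45% in size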
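AMA1 (3D7) with his tag at 25 nM final met compounds first, then biotinylated RON2 peptide at 25 nM; detection used donor plus acceptor beads, 10 µg/mL apiece, read by AlphaScreen after 30 min at room temperature.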
Pf growth 96h: P. falciparum growth inhibition at 96 hours | actives 6.9% (n = 320,000) | Potency, µM (series often up to 28.7 µM), for inactives: top-dose activity change, negative = inhibition, hits mostly inhibitors | P. falciparum luciferase reporter growth, 96 h | AID 504834
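Infected RBCs, 2% Hct / 0.05% parasitemia final; luciferase-reporter P. falciparum; cpd 96 h, 37 C, 5% CO2; luciferase detection reagent; luminescence.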
* marks the source's active call; other numbers are inactive results; ? = inconclusive; . = not tested or not shown; [ ] = another dose, or the depositor's remark. This is a sample that favours compounds with a hit; in the whole collection about 11% have one here. Calls come from the whole dose curve; as a rule, active = well fitted curve in the direction sought with a large enough effect; inconclusive = small, poorly fitted or top-dose-only effect, or another doubt; inactive = no such curve, though single readings can be large; an effect the other way counts as inactive or inconclusive. Unless noted, % is set by controls: 0 for no effect and ±100 for the full control effect; potency is the fitted concentration of half-maximal effect.

SMILES | HCV inhibitor | Pf growth 48h | AMA1 RON2 block | Pf growth 96h
CCCCn1c(N)c(N(CC(C)C)C(=O)CN(C)Cc2cccc(OC)c2)c(=O)[nH]c1=O | 12% | . | -6% | ?
O=C(c1ccccc1)N1CCC(CC2CC(c3cccc(Br)c3)=NO2)(C(=O)NCC2CCCCC2)CC1 (centres undefined) | 7% | ? | -2% | 5.2µM*
COc1ccc(C2CC(c3ccc(Br)cc3)=NN2C(=O)CCC(=O)O)cc1OC (centres undefined) | 11% | -23% | 12% | 97%
COc1ccccc1-n1c(CNc2c(C)cccc2C)nnc1SCC(=O)N1CCOCC1 | 3% | -2% | 36% | 12µM*
CCc1ccc(CN2CCC(C(=O)Nc3ccc(Oc4ccccc4)nc3)CC2)o1 | 11µM* | ? | -4% | -40%
CC1(C(=O)NS(=O)(=O)c2ccccc2)CCN1C(=O)CC1CCCCC1 (centres undefined) | . | . | 4% | .
N/C(=N\OC(=O)c1ccc(Cl)cc1Cl)c1cccnc1 | ? | -36% | 1% | 4.7µM*
O=c1c2c(nc3c(-c4ccc(Cl)cc4)c[nH]n13)CCCC2 | ? | 4.7µM* | 2% | 5%
CCc1nnc(NS(=O)(=O)c2ccc(NCc3ccccc3O)cc2)s1 | 24% | 18% | 11% | 3.3µM*
Cc1ccc(S(=O)(=O)c2nnn3c2nc(NC2CCN(Cc4ccccc4)CC2)c2ccccc23)cc1C | ? | 2.9µM* | -7% | ?
CCCC(=O)N1CCC1(C)C(=O)NS(=O)(=O)c1cccc(C)c1 (centres undefined) | . | . | -5% | .
Cc1cc(-c2ccccc2)nc(N/N=C/c2ccc(O)cc2O)n1 | 10µM* | ? | 46% | -11%
COc1nnc(-c2ccc(C)c(S(N)(=O)=O)c2)c2ccccc12 | ? | . | -8% | 2.9µM*
CN(Cc1nc2ccccc2c(=O)[nH]1)CC(O)COCc1ccco1 (centres undefined) | 4% | -7% | 172% | 6.6µM*
Cc1ccc(/C=N/NC(=O)CSc2nc3ccccc3[nH]2)o1 | 7% | -8% | -7% | ?
Cc1noc(/C=C/c2cccs2)c1S(=O)(=O)N1CCC(C(=O)NCCCN2CCC(C)CC2)CC1 | 11µM* | -65% | -15% | 65%
Cc1cn(C2CCCCC2)c(=O)[nH]c1=O | 21% | . | 13% | .
CN(CC(=O)NCCc1ccc(Cl)cc1)S(=O)(=O)c1cccs1 | 2% | 4% | -9% | -1%
CCCCN(C)C(=O)c1sc2ncn(CC)c(=O)c2c1C | -13% | 7% | 1% | 10µM*
Cc1ccc(NC(=O)Cn2nnc(-c3ccccc3NC(=O)c3cccs3)n2)cc1 | ? | 13µM* | 26% | .
CC1=C(C(=O)OC2CCC(C)CC2)C(c2ccc(O)c([N+](=O)[O-])c2)NC(=O)N1 (centres undefined) | 1% | -14% | -9% | ?
C=CCNC(=O)C(=O)c1cccn1-c1ccsc1C(=O)OC | 1% | . | 3% | 3%
CCCN(CC(=O)Nc1ccccc1OC)C(=O)c1ccc(S(=O)(=O)Nc2ccccc2)cc1 | 0% | ? | -7% | ?
NNc1nc(Nc2ccccc2)nc(Nc2ccccc2)n1 | -15% | 8.3µM* | 27% | 349%
Brc1cccc(Cn2c(-c3cncs3)nc3ccccc32)c1 | ? | 10µM* | -11% | 8.3µM*
SMILES | HCV inhibitor | Pf growth 48h | AMA1 RON2 block | Pf growth 96h
O=C(O)C[C@H]1c2ccc(C(F)(F)F)cc2S(=O)(=O)N1Cc1ccccc1 | ? | . | 14% | .
COc1ccc(CC(NC(C)=O)C(=O)NC2CCN(S(=O)(=O)c3cccc4ccccc34)CC2)cc1OC (centres undefined) | ? | . | 0% | 13µM*
CCOc1cc(/C=N/NC(=O)CN2CCOCC2)ccc1OCc1ccccc1 | ? | ? | 13% | ?
CC/C(=N\N=C(/CC)c1ccccc1N)c1ccccc1N | 12% | . | -25% | .
O=C(Nc1cccnc1)c1cc(-c2cccs2)on1 | . | 235% | -4% | 10µM*
COc1ccccc1C(C(=O)c1ccccc1)c1ccc(O)cc1 (centres undefined) | . | . | -7% | .
COC(=O)c1c(NC(=O)c2ccco2)sc2c1CCN(C(C)C)C2 | -23% | -1% | 16% | ?
CC(=O)c1c(C)[nH]c(C(=O)Nc2nc(C)cs2)c1C | -24% | 80% | -1% | 121%
O=C(NC(c1ccccc1)c1cc(Cl)c2cccnc2c1O)c1cccnc1 (centres undefined) | -13% | 0.66µM* | . | 9%
COc1ccc(/C=N/Nc2cc(C)nc3ccc(Br)cc23)cc1 | 6.3µM* | 0.26µM* | ? | 0.47µM*
C=CCn1c(N)c(C(=O)OC(C)CC)c2nc3ccccc3nc21 (centres undefined) | ? | 10µM* | 29% | .
O=C(Nc1ccc2oc(-c3ccncc3)nc2c1)c1ccc(F)cc1 | 22µM* | -12% | 53% | -2%
COc1ccc(Nc2c3c(nc4ccccc24)CCCC3)cc1OC | ? | -18% | -18% | 1%
COC(=O)c1ccc(C)c(NC(=O)CCCN2C(=O)NC(C)(C)C2=O)c1 | 21% | -1% | -3%[11.6 µM] | 4%
COc1ccc(-c2[nH]c(-c3ccccc3)nc2SCC(=O)Nc2nccs2)cc1 | 14µM* | -7% | -4% | ?
CCOC(=O)c1c(-c2cccs2)csc1NC(C)=O | ? | -14% | -11% | ?
C[C@@H]1C(SC2Cn3cnc[n+]3C2)=C(C(=O)[O-])N2C(=O)[C@H]([C@@H](C)O)[C@@H]12 (some centres undefined) | . | -12% | . | 4%
CN(C)CCN=Cc1c(O)n(Cc2ccc3c(c2)OCO3)c(=O)c2ccccc12 | -11% | 92% | 5% | 15%
CC(C)(C)c1ccc(C(=O)NCCOc2ccccc2F)cc1 | -3% | 39% | 5% | ?
Cc1cc(-c2ccccc2)nc(N/N=C/c2ccco2)n1 | -29% | -1% | 21% | -1%
CC1=C(C(=O)Nc2ccccc2)C(c2ccncc2)C(C#N)=C(SCC(=O)NC(C)C)N1 (centres undefined) | -9% | 10µM* | -4% | 33%
Cc1ccc(C(=O)N(CC(=O)NC2CCCC2)c2ccc3c(c2)OCCO3)s1 | ? | -15% | -3% | 13µM*
CC(C)CN(C(=O)CSc1nn(-c2ccc(Cl)cc2)c(=S)s1)C1CCS(=O)(=O)C1 (centres undefined) | -10% | 8.3µM* | 35%[11.6 µM] | ?
CCOc1cc(O)c(-c2[nH]ncc2-c2nc(C)cs2)cc1CC | ? | 15µM* | 112% | ?
Cc1oc(-c2ccccc2)nc1C(=O)O | 17% | -77% | -7% | 0%
OC(CNCc1ccc(F)cc1)(c1ccccc1)c1ccc(F)cc1 (centres undefined) | -10% | 2.6µM* | 0% | 1.7µM*
O=C(Cn1nnc2ccccc21)NNC(=O)c1ccccc1 | -5% | 60% | 105% | 66%

Source: PubChem
